# A selection: hits, their analogues and other compounds. The true share with any hit is near 0.54%.
# FXIa mix inh – blocks human factor XIa in pooled compound mixtures | P03951 | purified FXIa, fluorogenic substrate | inhibition, % at 5 µM | actives 0.19% (n = 62,000);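 note: each value is inhibition by a whole ten-compound pool holding the compound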
# PKA inh – PKA (human) kinase inhibition; P17612; PKA Kemptide phosphorylation, Kinase-Glo ATP luminescence; inhibition, % at 6 µM; actives 0.1% (n = 65,000); AID 524;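 active = inhibition above the screen-wide mean inhibition plus 3 SD, cut at about 21% in these data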
# FXIIa mix inh – blocks human factor XIIa in pooled compound mixtures. P00748. purified FXIIa, fluorogenic substrate. inhibition, % at 5 µM. actives 0.2% (n = 62,000). AID 684
# ROCK2 blocker – inhibitors of human Rho kinase 2; purified ROCK2, Kinase-Glo ATP depletion luminescence; O75116; inhibition, % at 6 µM; actives 0.35% (n = 60,000);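 active = inhibition above the screen-wide mean inhibition plus 3 SD, cut at about 18% in these data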
# Numbers stand for hits; i = inactive. Cut-off read from the data, not from the text of the source, unless noted: active = inhibition above about 20% (passing the limit was not always enough); inactive = the rest.
SMILES,FXIa mix inh,PKA inh,FXIIa mix inh,ROCK2 blocker
CCOC(=O)N(C)c1ccc(C(O)(C(=O)OCC)C(F)(F)F)cc1 (stereo not given),i,i,i,i
CC(C)[C@@]1(NC(=O)[C@@H]2C=C3c4cccc5[nH]cc(c45)C[C@H]3N(C)C2)O[C@@]2(O)[C@@H]3CCCN3C(=O)[C@H](Cc3ccccc3)N2C1=O,i,i,i,i
Clc1ccc(COC(Cn2ccnc2)c2ccc(Cl)cc2Cl)c(Cl)c1 (stereo not given),i,i,i,i
CC(C)[C@H]1C(=O)N2CCC[C@H]2[C@]2(O)O[C@](NC(=O)[C@@H]3C=C4c5cccc6[nH]cc(c56)C[C@H]4N(C)C3)(C(C)C)C(=O)N12,i,i,i,36
Cc1[nH]c2ccccc2c1C1=CCNCC1,i,i,i,26
CCn1nc(-c2cccs2)nc2c(=O)n(C)c(=O)nc1-2,i,i,i,69

# From PubChem
